Measurements as given in the supplement of paper PMC6609913.
Counter-ions that a name gives are not always drawn. ± gives the standard deviation of the averaged measurements. The full ranking holds about 1,300 compounds; the median of “normalised cell viability” is about 1, and the lowest 2% start at about 0.14. The sample holds the lowest values, similar compounds and a random draw of the others, so the mix is not that of the screen.

System: V-C8 (BRCA2-deficient hamster cells)
Assay: normalised cell viability (fraction of plate median); higher = more viable cells (less toxic)
Conditions: 5 µM
In short: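 Cell viability was measured with a resazurin assay, normalised to the plate median (modified robust per cent of sample) and averaged over triplicate wells. Hamster V-C8 cells lacking BRCA2 and V-C8 cells with BRCA2 restored were seeded in 96-well plates. After 24 h, library drugs from 10 mM DMSO stocks were added at a final 5 μM in 100 μl medium and left for 3 days (screen 1) or 6 days (screen 2), with solvent-only wells alongside.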

Row | Structure (SMILES) | normalised cell viability (treatment time: 3 days) | normalised cell viability (treatment time: 6 days)
1 | CC(C)(C)NC[C@H](O)COc1nsnc1N1CCOCC1 [Timolol maleate salt] | 1.01 ± 0.022 | 1.07 ± 0.065
2 | Cc1nc(=O)c2cc(CN(C)c3ccc(C(=O)N[C@@H](CCC(=O)O)C(=O)O)s3)ccc2[nH]1 [Raltitrexed] | 0.332 ± 0.028 | 0.432 ± 0.075
3 | COc1ccc2[nH]cc(CCNC(C)=O)c2c1 [Melatonin] | 1.16 ± 0.068 | 1 ± 0.058
4 | C=CC1=C(C(=O)O)N2C(=O)[C@@H](NC(=O)/C(=N\O)c3csc(N)n3)[C@H]2SC1 [Cefdinir] | 1.016 ± 0.0043 | 1.01 ± 0.06
5 | Cc1cc2cc3c(C)cc(=O)oc3c(C)c2o1 [Trioxsalen] | 1.04 ± 0.047 | 1.07 ± 0.027
6 | CCCCNc1c(C(=O)OCC)c(C)nc2c1cnn2CC [Tracazolate hydrochloride] | 0.947 ± 0.034 | 1.03 ± 0.013
7 | O=C(CCCCCCC(=O)Nc1ccccc1)NO [Vorinostat] | 0.14 ± 0.012 | 0.168 ± 0.012
8 | NC[C@@H]1O[C@@H](O[C@H]2[C@H](O)[C@@H](O[C@H]3O[C@H](CO)[C@@H](O)[C@H](N)[C@H]3O)[C@H](N)C[C@@H]2N)[C@@H](O)[C@H](O)[C@H]1O [Kanamycin A sulfate] | 0.965 ± 0.052 | 1.04 ± 0.02
9 | Nc1ccc(O)c(C(=O)O)c1 [Mesalamine] | 1.09 ± 0.028 | 1.14 ± 0.27
10 | CC(C)(C)NCC(O)COc1cccc2c1CC(O)C(O)C2 (centres undefined) [Nadolol] | 1.02 ± 0.073 | 1.04 ± 0.035
11 | c1ccc([C@H]2CN3CCSC3=N2)cc1 [Levamisole hydrochloride] | 1.03 ± 0.02 | 1.02 ± 0.032
12 | CC(C)Cn1cnc2c(N)nc3ccccc3c21 [Imiquimod] | 1.11 ± 0.044 | 1.02 ± 0.064
13 | Clc1cnccn1 [2-Chloropyrazine] | 1.03 ± 0.019 | 1.02 ± 0.016
14 | CCOC(=O)Nc1ccc2c(c1)N(C(=O)CCN1CCOCC1)c1ccccc1S2 [Moricizine hydrochloride] | 1.1 ± 0.13 | 1.13 ± 0.083
15 | Cn1c(=O)c2c(ncn2CCO)n(C)c1=O [Etofylline] | 1.03 ± 0.052 | 0.996 ± 0.039
16 | O=C1CN2Cc3c(ccc(Cl)c3Cl)N=C2N1 [Anagrelide] | 1.01 ± 0.077 | 1.03 ± 0.054
17 | CN1CCCC(CC2c3ccccc3Sc3ccccc32)C1 (centres undefined) [Metixene hydrochloride] | 0.57 ± 0.02 | 0.69 ± 0.052
18 | OCC(O)CN1CCN(c2ccccc2)CC1 (racemic) [Dropropizine (R,S)] | 0.964 ± 0.051 | 1.01 ± 0.057
19 | C=C(CC)C(=O)c1ccc(OCC(=O)O)c(Cl)c1Cl [Ethacrynic acid] | 1.08 ± 0.038 | 1.01 ± 0.048

Row | Structure (SMILES) | normalised cell viability (treatment time: 3 days) | normalised cell viability (treatment time: 6 days)
20 | N[C@@H](C(=O)N[C@@H]1C(=O)N2C(C(=O)O)=C(Cl)CC[C@H]12)c1ccccc1 [Loracarbef] | 1.05 ± 0.1 | 1.06 ± 0.033
21 | OC(CCCN1CCCCC1)(c1ccccc1)c1ccccc1 [Diphenidol hydrochloride] | 1.06 ± 0.037 | 1.05 ± 0.031
22 | CC1(C)S[C@@H]2[C@H](NC(=O)[C@H](N)c3ccccc3)C(=O)N2[C@H]1C(=O)OC1OC(=O)c2ccccc21 (some centres undefined) [Talampicillin hydrochloride] | 1.09 ± 0.082 | 1.02 ± 0.085
23 | Clc1ccccc1CN1CCc2sccc2C1 [Ticlopidine hydrochloride] | 1.1 ± 0.032 | 1.08 ± 0.064
24 | CC(CN(C)C)C(C)(O)Cc1ccc(Cl)cc1 (centres undefined) [Clobutinol hydrochloride] | 1.05 ± 0.13 | 1.11 ± 0.064
25 | CC(C)(C)C(=O)OCOC(=O)[C@@H]1N2C(=O)[C@@H](NC(=O)[C@H](N)c3ccccc3)[C@H]2SC1(C)C [Pivampicillin] | 1.02 ± 0.075 | 1.01 ± 0.1
26 | Clc1ccc(COC(Cn2ccnc2)c2ccc(Cl)cc2Cl)cc1 (centres undefined) [Econazole nitrate] | 0.938 ± 0.028 | 0.98 ± 0.023
27 | Nc1c2c(nc3ccccc13)CCCC2 [Tacrine hydrochloride] | 0.984 ± 0.031 | 1.1 ± 0.049
28 | CN(C)[C@@H]1C(O)=C(C(N)=O)C(=O)[C@@]2(O)C(O)=C3C(=O)c4c(O)cccc4[C@@](C)(O)[C@H]3[C@H](O)[C@@H]12 [Oxytetracycline dihydrate] | 0.991 ± 0.015 | 0.945 ± 0.05
29 | O=C(O)c1cc(/N=N/c2ccc(S(=O)(=O)Nc3ccccn3)cc2)ccc1O [Sulfasalazine] | 1.03 ± 0.056 | 0.993 ± 0.046
30 | CCN(CC)CCN[C@@H](C(=O)OCCC(C)C)c1ccccc1 [Camylofine chlorhydrate] | 1.07 ± 0.065 | 0.978 ± 0.027
31 | N#Cc1ccc(C2CCCc3cncn32)cc1 (centres undefined) [Fadrozole hydrochloride] | 1.01 ± 0.087 | 0.97 ± 0.079
32 | CC(C)c1ccc2oc3nc(N)c(C(=O)O)cc3c(=O)c2c1 [Amlexanox] | 0.933 ± 0.034 | 1.03 ± 0.089
33 | C=C(NC(=O)C(=C)NC(=O)c1csc(C2=N[C@@H]3c4csc(n4)[C@H]4NC(=O)c5csc(n5)[C@H]([C@](C)(O)[C@@H](C)O)NC(=O)[C@H]5CSC(=N5)/C(=C/C)NC(=O)[C@H]([C@@H](C)O)NC(=O)c5csc(n5)[C@]3(CC2)NC(=O)[C@H](C)NC(=O)C(=C)NC(=O)[C@H](C)NC(=O)[C@H]([C@@H](C)CC)N[C@@H]2C=Cc3c([C@H](C)O)cc(nc3[C@H]2O)C(=O)O[C@@H]4C)n1)C(N)=O [Thiostrepton] | 0.14 ± 0.011 | 0.126 ± 0.0091
34 | N=C(N)NC(=N)NCCc1ccccc1 [Phenformin hydrochloride] | 0.955 ± 0.035 | 0.96 ± 0.052
35 | CC(C(=O)O)c1ccc(N2Cc3ccccc3C2=O)cc1 (centres undefined) [Indoprofen] | 1.012 ± 0.0016 | 1.08 ± 0.013
36 | C[C@H](O)C(=O)Nc1c(I)c(C(=O)NC(CO)CO)c(I)c(C(=O)NC(CO)CO)c1I [Iopamidol] | 0.952 ± 0.093 | 1.09 ± 0.06
37 | CCOc1ccc2c(c1)C(C)=CC(C)(C)N2 [Ethoxyquin] | 0.883 ± 0.014 | 1.2 ± 0.26
38 | N#CC(c1ccc(Cl)cc1)c1c(Cl)cc(-n2ncc(=O)[nH]c2=O)cc1Cl (centres undefined) [Diclazuril] | 0.905 ± 0.068 | 0.875 ± 0.068

Row | Structure (SMILES) | normalised cell viability (treatment time: 3 days) | normalised cell viability (treatment time: 6 days)
39 | COC(=O)Nc1nc2cc(Sc3ccccc3)ccc2[nH]1 [Fenbendazole] | 0.187 ± 0.0098 | 0.181 ± 0.013
40 | Nc1ccc(S(=O)(=O)Nc2ccnn2-c2ccccc2)cc1 [Sulfaphenazole] | 1.01 ± 0.011 | 1.03 ± 0.031
41 | C=C[C@H]1CN2CC[C@H]1C[C@@H]2[C@@H](O)c1ccnc2ccc(OC)cc12 [Quinidine hydrochloride monohydrate] | 0.997 ± 0.0082 | 0.876 ± 0.16
42 | CCCOc1ccc2[nH]c(NC(=O)OC)nc2c1 [Oxibendazol] | 0.185 ± 0.0067 | 0.183 ± 0.0049
43 | CC(C)(C)NC[C@H](O)c1ccc(O)c(CO)c1 [Levalbuterol hydrochloride] | 1.03 ± 0.049 | 0.99 ± 0.13
44 | c1ccc(CNc2ncnc3nc[nH]c23)cc1 [Aminopurine, 6-benzyl] | 0.947 ± 0.1 | 0.94 ± 0.075
45 | CCN(CC)CCc1nc(-c2ccccc2)no1 [Oxalamine citrate salt] | 0.986 ± 0.061 | 0.933 ± 0.14
46 | Cc1cc(/C=C/c2ccc3cc(N(C)C)ccc3[n+]2C)c(C)n1-c1ccccc1 [Pyrvinium pamoate] | 0.132 ± 0.0063 | 0.172 ± 0.012
47 | COC(=O)N/N=C/c1c[n+]([O-])c2ccccc2[n+]1[O-] [Carbadox] | 0.69 ± 0.18 | 0.549 ± 0.029
48 | Cc1c(C)c2c(c(C)c1O)CCC(C)(COc1ccc(CC3SC(=O)NC3=O)cc1)O2 (centres undefined) [Troglitazone] | 0.68 ± 0.04 | 0.588 ± 0.04
49 | CC(=O)N1CCN(c2ccc(OCC3COC(Cn4ccnc4)(c4ccc(Cl)cc4Cl)O3)cc2)CC1 (centres undefined) [Ketoconazole] | 0.8 ± 0.022 | 0.898 ± 0.028
50 | Cc1nccn1CC1CCc2c(c3ccccc3n2C)C1=O (centres undefined) [Ondansetron Hydrochloride] | 1.07 ± 0.04 | 1.1 ± 0.082
51 | CCN(CC)C(=O)Nc1ccc(OCC(O)CNC(C)(C)C)c(C(C)=O)c1 (centres undefined) [Celiprolol HCl] | 1.13 ± 0.12 | 0.988 ± 0.031
52 | COC1=C(OC)C(=O)C(CCCCCCCCCCO)=C(C)C1=O [Idebenone] | 0.648 ± 0.036 | 0.713 ± 0.04
53 | CC(=O)NC[C@H]1CN(c2ccc(N3CCOCC3)c(F)c2)C(=O)O1 [Linezolid] | 1.04 ± 0.039 | 0.972 ± 0.047
54 | Nc1nc(=O)c2c([nH]1)NC[C@@H](CNc1ccc(C(=O)N[C@@H](CCC(=O)O)C(=O)O)cc1)N2C=O [Folinic acid calcium salt] | 1.05 ± 0.036 | 1.11 ± 0.06
55 | COC(=O)Nc1nc2cc(C(=O)c3cccs3)ccc2[nH]1 [Nocodazole] | 0.147 ± 0.0062 | 0.128 ± 0.004
56 | CCN(CC)CCOC(=O)C(c1ccccc1)c1ccccc1 [Adiphenine hydrochloride] | 0.976 ± 0.021 | 1.02 ± 0.039
57 | C#C[C@]1(O)CC[C@H]2[C@@H]3CCC4=CCCC[C@@H]4[C@H]3CC[C@@]21C [Lynestrenol] | 1.1 ± 0.046 | 1.12 ± 0.063
